Results: PubChem BioAssay (EPA / NIEHS)
Records with an inconclusive call do not appear. Activity calls are given as the source filed them. Rule for the calls: active = hit-call score of the fitted dose curve at least 0.9, where 1 is the maximum; inconclusive = response in the unintended direction; inactive = score below 0.9.

What follows are compounds tested against human Vitamin D Receptor (VDR), VDR (gene 7421) (UniProt P11473) (assay: ATG_VDR_TRANS: Attagene TRANS-FACTORIAL HepG2 Assay for human Vitamin D Receptor (VDR) (AID 2283022)).
How it was run: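 HepG2 cells were transiently transfected with multiple GAL4-UAS reporter units, so signal reflects exogenous chimeric receptor-Gal4 activity. After 24 h compound exposure, reporter mRNA was measured by RT-PCR, fluorescent labelling and capillary electrophoresis, fitted for gain of signal versus DMSO.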

Sequence of human Vitamin D Receptor (VDR), VDR (gene 7421) (P11473 whole entry, looked up, the tested form may be a part): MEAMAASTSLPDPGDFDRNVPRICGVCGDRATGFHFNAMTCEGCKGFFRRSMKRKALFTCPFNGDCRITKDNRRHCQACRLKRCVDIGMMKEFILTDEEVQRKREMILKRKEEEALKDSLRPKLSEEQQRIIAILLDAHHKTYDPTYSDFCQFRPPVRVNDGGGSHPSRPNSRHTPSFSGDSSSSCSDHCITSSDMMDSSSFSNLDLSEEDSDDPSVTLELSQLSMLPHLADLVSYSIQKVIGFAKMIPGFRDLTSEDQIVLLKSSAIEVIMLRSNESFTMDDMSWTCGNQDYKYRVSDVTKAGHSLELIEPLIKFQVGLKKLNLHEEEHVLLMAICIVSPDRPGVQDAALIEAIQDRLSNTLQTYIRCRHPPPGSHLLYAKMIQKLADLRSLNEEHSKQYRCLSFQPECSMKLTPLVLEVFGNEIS

outcome, inactive:
CCCCc1ccc2ccccc2c1S(=O)(=O)O, CCCCCCCCCCCC[N+](C)(C)CCCCCCCCCCCC, Oc1c(Cl)ccc(Cl)c1Cl, CCCCCCCCCCCCCC[n+]1ccccc1, FC(F)(F)C1(F)C(F)(F)C(F)(F)C(F)(F)C1(F)F, COC(=O)CC(C(C)=O)C(=O)OC (stereo not drawn), C=CC(F)(F)C(F)(F)C(F)(F)C(F)(F)F, CCCCCCCCCCCCOC(=O)c1cc(O)c(O)c(O)c1, O=C1c2ccccc2C(=O)c2c(O)c(O)cc(O)c21, COC(=O)C(F)(F)C(F)(F)C(F)(F)F, CCCCCCCCC1CCC(=O)O1 (stereo not drawn), CC(=O)CC(C)C, O=S(=O)(O)c1ccccc1
